# The entries come from a sample that favours the strongest signals as a whole.
# B1: Tectonin 2 (Laccaria bicolor) (protein)
# chain: MPWKGISGSLSRISAGSVTNVWGVNAANNIYRYTGDDAKPWVQIPGALTDIGAAADGTVWGVNAAGNIYRYVWDSNHWTQIKGALKRISAGSRTNVWGVNAGGAIYRYTGDDANPWVQIPGVLSDIGAGADGTVWGVNAAGEIYRYTGDQGDPNHWVKIPGALSAISAGIKTNVWGVNSANNIYTSTGDDKNPWLGIGGSLVDIGAGTDGVVWGVNAGGGIYRWIRD
# Experiments:
# Experiment in all cases: glycan array binding signal (z-score within array); higher = stronger binding
# Conditions in all cases: glycan notation: IUPAC condensed, linker removed
# [1] = target: Fuc(a1-2)Gal(b1-3)GlcNAc(b1-2)Man(a1-3)[Fuc(a1-2)Gal(b1-3)GlcNAc(b1-2)Man(a1-6)]Man(b1-4)GlcNAc(b1-4)[Fuc(a1-6)]GlcNAc
# Summary of the method: (§1)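 Glycan array data came from 3228 arrays in the Consortium for Functional Glycomics database, and only arrays with an available protein sequence were kept. Glycan names were put into IUPAC-condensed notation, and columns mapping to the same glycan were averaged. The binding signal is a within-array Z-score, averaged across arrays of one protein sequence run at different concentrations or buffers and across linkers. A negative Z-score can be read as non-binding.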
# Fuc(a1-2)Gal(b1-4)Glc6S = target: Fuc(a1-2)Gal(b1-4)Glc6S
# Summary of the method: as §1
# [2] = target: Fuc(a1-2)[Gal(a1-3)]Gal(b1-4)GlcNAc(b1-2)Man(a1-3)[Fuc(a1-2)[Gal(a1-3)]Gal(b1-4)GlcNAc(b1-2)Man(a1-6)]Man(b1-4)GlcNAc(b1-4)GlcNAc
# Summary of the method: as §1
# [3] = target: Fuc(a1-2)[GalNAc(a1-3)]Gal(b1-4)GlcNAc(b1-2)Man(a1-3)[Fuc(a1-2)[GalNAc(a1-3)]Gal(b1-4)GlcNAc(b1-2)Man(a1-6)]Man(b1-4)GlcNAc(b1-4)GlcNAc
# Summary of the method: as §1
# [4] = target: Fuc(a1-2)[GalNAc(a1-3)]Gal(b1-4)[Fuc(a1-3)]GlcNAc
# Summary of the method: as §1
# [5] = target: Fuc(a1-3)[Gal(b1-4)]GlcNAc(b1-4)Gal(b1-4)[Fuc(a1-3)]GlcNAc(b1-4)Gal(b1-4)[Fuc(a1-3)]GlcNAc
# Summary of the method: as §1
# [6] = target: Fuc(a1-3)[Gal3S(b1-4)]GlcNAc6S
# Summary of the method: as §1
# [7] = target: Gal(a1-3)Gal(b1-3)[Fuc(a1-4)]GlcNAc(b1-2)Man(a1-3)[Gal(a1-3)Gal(b1-3)[Fuc(a1-4)]GlcNAc(b1-2)Man(a1-6)]Man(b1-4)GlcNAc(b1-4)GlcNAc
# Summary of the method: as §1
# Gal(b1-3)GalNAc = target: Gal(b1-3)GalNAc
# Summary of the method: as §1
# [8] = target: Gal(b1-3)GalNAc(a1-3)[Fuc(a1-2)]Gal(b1-4)Glc
# Summary of the method: as §1
# [9] = target: Gal(b1-3)GalNAc(b1-4)Gal(b1-4)Glc
# Summary of the method: as §1
# [10] = target: Gal(b1-3)GlcNAc(b1-2)Man(a1-3)[Gal(b1-3)GlcNAc(b1-2)Man(a1-6)]Man(b1-4)GlcNAc(b1-4)GlcNAc
# Summary of the method: as §1
# [11] = target: Gal(b1-3)[Fuc(a1-4)]GlcNAc
# Summary of the method: as §1
# [12] = target: Gal(b1-4)GlcNAc(b1-2)Man(a1-3)Man(b1-4)GlcNAc(b1-4)GlcNAc
# Summary of the method: as §1
# [13] = target: Gal(b1-4)GlcNAc(b1-2)[Gal(b1-4)GlcNAc(b1-4)]Man(a1-3)[Gal(b1-4)GlcNAc(b1-2)[Gal(b1-4)GlcNAc(b1-6)]Man(a1-6)]Man(b1-4)GlcNAc(b1-4)GlcNAc
# Summary of the method: as §1
# [14] = target: Gal(b1-4)GlcNAc(b1-2)[Gal(b1-4)GlcNAc(b1-4)]Man(a1-3)[GlcNAc(b1-4)][Gal(b1-4)GlcNAc(b1-2)Man(a1-6)]Man(b1-4)GlcNAc(b1-4)GlcNAc
# Summary of the method: as §1
# [15] = target: Gal(b1-4)GlcNAc(b1-3)Gal(b1-4)[Fuc(a1-3)GlcNAc(b1-6)]Gal(b1-4)Glc
# Summary of the method: as §1
# Gal6S(b1-4)GlcNAc6S = target: Gal6S(b1-4)GlcNAc6S
# Summary of the method: as §1
# Glc(a1-6)Glc(a1-6)Glc = target: Glc(a1-6)Glc(a1-6)Glc
# Summary of the method: as §1
# Glc(b1-4)Glc = target: Glc(b1-4)Glc
# Summary of the method: as §1
# GlcA(b1-3)GlcNAc = target: GlcA(b1-3)GlcNAc
# Summary of the method: as §1
# [16] = target: GlcNAc(a1-4)Gal(b1-4)GlcNAc(b1-3)Gal(b1-4)GlcNAc
# Summary of the method: as §1
# [17] = target: GlcNAc(a1-4)Gal(b1-4)GlcNAc(b1-3)Gal(b1-4)[Fuc(a1-3)]GlcNAc(b1-3)Gal(b1-4)[Fuc(a1-3)]GlcNAc
# Summary of the method: as §1
# [18] = target: GlcNAc(b1-2)Man(a1-3)[GlcNAc(b1-2)Man(a1-6)]Man(b1-4)GlcNAc(b1-4)[Fuc(a1-6)]GlcNAc
# Summary of the method: as §1
# [19] = target: GlcNAc(b1-2)[GlcNAc(b1-4)]Man(a1-3)[GlcNAc(b1-4)][GlcNAc(b1-2)Man(a1-6)]Man(b1-4)GlcNAc(b1-4)GlcNAc
# Summary of the method: as §1
# GlcNAc(b1-3)Man = target: GlcNAc(b1-3)Man
# Summary of the method: as §1
# [20] = target: GlcNAc(b1-3)[GlcNAc(b1-6)]GalNAc
# Summary of the method: as §1
# Man(a1-3)[Man(a1-6)]Man = target: Man(a1-3)[Man(a1-6)]Man
# Summary of the method: as §1
# Man(a1-6)Man = target: Man(a1-6)Man
# Summary of the method: as §1
# [21] = target: Neu5Ac(a2-3)Gal(b1-3)GalNAc(b1-3)Gal(a1-4)Gal(b1-4)Glc
# Summary of the method: as §1
# [22] = target: Neu5Ac(a2-3)Gal(b1-3)GalNAc(b1-4)[Neu5Ac(a2-3)]Gal(b1-4)Glc
# Summary of the method: as §1
# [23] = target: Neu5Ac(a2-3)Gal(b1-4)GlcNAc(b1-3)Gal(b1-4)[Fuc(a1-3)]GlcNAc
# Summary of the method: as §1
# [24] = target: Neu5Ac(a2-3)Gal(b1-4)[Fuc(a1-3)]GlcNAc(b1-3)GalNAc
# Summary of the method: as §1
# [25] = target: Neu5Ac(a2-6)Gal(b1-4)GlcNAc(b1-3)GalNAc
# Summary of the method: as §1
# Neu5Ac(a2-6)GalNAc = target: Neu5Ac(a2-6)GalNAc
# Summary of the method: as §1
# Neu5Ac(a2-8)Neu5Ac = target: Neu5Ac(a2-8)Neu5Ac
# Summary of the method: as §1
# [26] = target: Neu5Ac(a2-8)Neu5Ac(a2-8)Neu5Ac(a2-3)[GalNAc(b1-4)]Gal(b1-4)Glc
# Summary of the method: as §1
# [27] = target: Neu5Ac(a2-8)Neu5Ac(a2-8)Neu5Ac(a2-8)Neu5Ac(a2-3)[GalNAc(b1-4)]Gal(b1-4)Glc
# Summary of the method: as §1
# [28] = target: Neu5Ac9Ac(a2-6)Gal(b1-4)GlcNAc
# Summary of the method: as §1
binder,measurement,setting,value
B1,glycan array binding signal (z-score),[1],-0.069
same,glycan array binding signal (z-score),Fuc(a1-2)Gal(b1-4)Glc6S,-0.349
same,glycan array binding signal (z-score),[2],9.62
same,glycan array binding signal (z-score),[3],-0.16
same,glycan array binding signal (z-score),[4],-0.145
same,glycan array binding signal (z-score),[5],-0.16
same,glycan array binding signal (z-score),[6],0.299
same,glycan array binding signal (z-score),[7],-0.008
same,glycan array binding signal (z-score),Gal(b1-3)GalNAc,-0.212
same,glycan array binding signal (z-score),[8],-0.46
same,glycan array binding signal (z-score),[9],-0.123
same,glycan array binding signal (z-score),[10],0.354
same,glycan array binding signal (z-score),[11],-0.348
same,glycan array binding signal (z-score),[12],-0.226
same,glycan array binding signal (z-score),[13],-0.038
same,glycan array binding signal (z-score),[14],0.732
same,glycan array binding signal (z-score),[15],-0.568
same,glycan array binding signal (z-score),Gal6S(b1-4)GlcNAc6S,2.71
same,glycan array binding signal (z-score),Glc(a1-6)Glc(a1-6)Glc,-0.136
same,glycan array binding signal (z-score),Glc(b1-4)Glc,-0.277
same,glycan array binding signal (z-score),GlcA(b1-3)GlcNAc,4.49
same,glycan array binding signal (z-score),[16],-0.238
same,glycan array binding signal (z-score),[17],2.15
same,glycan array binding signal (z-score),[18],0.258
same,glycan array binding signal (z-score),[19],-0.327
same,glycan array binding signal (z-score),GlcNAc(b1-3)Man,-0.371
same,glycan array binding signal (z-score),[20],-0.21
same,glycan array binding signal (z-score),Man(a1-3)[Man(a1-6)]Man,-0.426
same,glycan array binding signal (z-score),Man(a1-6)Man,-0.438
same,glycan array binding signal (z-score),[21],0.073
same,glycan array binding signal (z-score),[22],2.34
same,glycan array binding signal (z-score),[23],2.47
same,glycan array binding signal (z-score),[24],2.62
same,glycan array binding signal (z-score),[25],1.14
same,glycan array binding signal (z-score),Neu5Ac(a2-6)GalNAc,-0.325
same,glycan array binding signal (z-score),Neu5Ac(a2-8)Neu5Ac,-0.07
same,glycan array binding signal (z-score),[26],-0.445
same,glycan array binding signal (z-score),[27],2.33
same,glycan array binding signal (z-score),[28],0.77

# — the supplement of paper PMC8728848
